KDM5B inh – KDM5B demethylase inhibition. Q9UGL1. KDM5B demethylase, FDH-coupled NADH fluorescence (FDH is formaldehyde dehydrogenase). Potency, µM (highest dose often 57.7 µM), actives largely listed as inhibitors. 2.6% of 220,000 active. AID 1347165; active = well fitted inhibition curve with a large enough effect; inconclusive = small, poorly fitted or top-dose-only effect; inactive = no such curve, though single readings can be large or run the other way; also: nearly all actives have a fitted effect of over 70% in size
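Measured: NADH fluorescence change, 30 min, RT. System: KDM5BΔAP 200 nM final, H3K4me3 peptide, α-KG, Fe(II), ascorbate, NAD⁺ plus FDH, pH 7.5 HEPES. Compounds: titrated, 10 min pre-incubation with enzyme.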
IP6K1 inhibitor – IP6K1 kinase inhibition | Q92551 | IP6K1 kinase, ADP-Glo luminescence, 2 h; hits give low values | activity change, % (series mostly up to about 58 µM) | 0.81% of 140,000 active; in the data active = activity change below about -25%
Target sequence (Q92551 whole entry, looked up): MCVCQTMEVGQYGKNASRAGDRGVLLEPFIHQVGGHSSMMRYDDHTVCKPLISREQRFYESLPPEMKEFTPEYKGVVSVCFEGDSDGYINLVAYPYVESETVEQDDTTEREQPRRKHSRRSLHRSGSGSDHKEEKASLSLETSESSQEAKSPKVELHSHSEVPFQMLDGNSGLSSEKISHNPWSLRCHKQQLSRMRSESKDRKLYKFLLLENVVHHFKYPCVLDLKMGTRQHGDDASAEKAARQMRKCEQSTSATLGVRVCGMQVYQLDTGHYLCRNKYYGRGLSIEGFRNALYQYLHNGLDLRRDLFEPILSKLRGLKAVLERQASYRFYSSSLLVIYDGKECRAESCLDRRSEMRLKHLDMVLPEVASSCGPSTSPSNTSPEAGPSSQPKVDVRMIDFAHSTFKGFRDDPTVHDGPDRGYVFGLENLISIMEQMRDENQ
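ADP-Glo luminescence measures ADP made by human IP6K1 during a 2 h RT reaction with ATP/IP6 (mix at 1.3 mM/130 uM); top library doses 57.5 and 19.1 uM final.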
A number is an active result; – = inactive; ? = inconclusive; · = no result given. Sampled rows, rich in hits. Any-hit rate of the full collection: about 2.7%.

SMILES | KDM5B inh | IP6K1 inhibitor
O=c1[nH]c(C2CCN([S+](=O)([O-])c3cccc(C(F)(F)F)c3)CC2)nn1-c1ccccn1 | · | –
CNc1nc(-c2[nH]c(C)c(C(=O)OC)c2C)cs1 | – | ·
CCOc1ccc(-c2cc3c(=O)n(CC(O)c4ccc(C(C)C)cc4)ccn3n2)cc1 (stereo not given) | ? | –
Cn1c(=O)n(C)c2cc(SCc3ccco3)c(NC(=O)c3ccccc3)cc21 | – | ·
N#CC1=C(N)Oc2c(oc(CO)cc2=O)C1c1cccc(C(F)(F)F)c1 (stereo not given) | – | ·
CCOc1ccc(-c2cc3c(=O)n(CCNC(=O)c4ccccc4)ccn3n2)cc1 | – | –
CCc1ccc(CN2CCC(CNC(=O)C(C)(C)C)CC2)nc1 | – | –
CCCc1noc(-c2ccn3c(CNC(=O)c4ccc(F)cc4Cl)nnc3c2)n1 | – | –
CCc1nc2nccc(-c3ccsc3)n2n1 | 25µM | –
Cc1ccc(CNC(=O)c2ccc(-c3nnc4ccc(NC(=O)C5CCC5)cn34)cc2)cc1 | ? | –
COc1cc2c(cc1OC)C(C[C@H]1CN(S(=O)(=O)c3cccs3)CC[C@H]1CC(=O)O)=NCC2 | 28µM | –
CN1Cc2cccn2CC1CNC(=O)C1(S(=O)(=O)c2ccc(Cl)cc2)CC1 (stereo not given) | 14µM | –
COc1ccc(OC)c(NC(=O)Cn2c(-c3ccc(Cl)cc3)nc(C)c(CCO)c2=O)c1 | 25µM | –
COc1ccc(CC(=O)Nc2ccc3ncnc(N4CCCCC4)c3c2)c(Cl)c1 | 32µM | –
CCOC(=O)C1(Cc2cccc(C(F)(F)F)c2)CCN(Cc2cc(C(C)C)n[nH]2)CC1 | – | –
Cc1ccc(-c2ccc3nnc(CNC(=O)c4ccccc4F)n3n2)cc1C | 28µM | –
COc1cccc(C(=O)Nc2oc3ccccc3c(=O)c2-c2cccc(C)c2)c1 | – | ·
O=C(Cn1ccn2nc(-c3ccccc3)c(CO)c2c1=O)Nc1cc(Cl)cc(Cl)c1 | – | –
COCCN1C(=O)c2ccccc2C(C(=O)NCc2ccccc2)C12CCCC2 (stereo not given) | – | –
COc1cccc(-c2ccnc3c(-c4ccc(F)cc4)c(C)nn23)c1 | – | –
COc1ccc(C(=O)N2CCC(Cc3nc(C(C)C)no3)CC2)cc1OC | – | –
NCCCC(=O)N1CCCC(N2CCN(Cc3ccc4c(c3)OCO4)CC2)C1 (stereo not given) | – | –
CN(Cc1ccc2ccccc2c1)C(=O)c1ccsc1 | – | ·
Fc1ccc(CN2CCNc3cc(Nc4ccccc4)ncc3C2)cc1F | ? | –
CCOc1cc(C=O)ccc1OCc1ccc(C(=O)O)cc1 | – | ·
SMILES | KDM5B inh | IP6K1 inhibitor
O=C(NCc1cccc(C(F)(F)F)c1)c1ccc2nnc(-c3ccc(F)cc3)n2c1 | · | –
COc1ccc(OCC2(C)COc3ccc(C(=O)NC4CCC(O)CC4)cc3N2)cc1 (stereo not given) | 32µM | –
CN(C)c1ncc2c(n1)C(C)(C(=O)Nc1ccccc1)CCC2 (stereo not given) | 35µM | –
CC(C)NC(=O)NC(=O)CSc1nc2ccccc2c(=O)n1-c1ccccc1Cl | – | ·
O=C(Cc1ccc(O)cc1)N1CC(CNc2ccccc2)C2(C1)CN(c1ccccc1)C2 (stereo not given) | ? | –
CCCNC(=O)N1CC[C@@H](CC(=O)O)[C@@H](CC2=NCCc3cc(F)ccc32)C1 | 32µM | –
Cc1ccc(-c2cc(C(=O)NCc3cccc(Cl)c3)c3cnn(C)c3n2)c(C)c1 | · | –
COc1ccc(-c2nn(-c3ccc(F)cc3)c(OC(C)=O)c2-c2ccc(NC(C)=O)cc2)cc1OC | 20µM | –
CCCc1ccc(S(=O)(=O)N2CCN(CC(=O)NC(C)c3cccs3)CC2)cc1 (stereo not given) | – | ·
COCCCNC(=O)C1(CCO)CCN(c2ncccn2)C1 (stereo not given) | ? | –
O=C(NCCC1CCN(C(=O)Nc2cc(F)cc(F)c2)CC1)c1ccccc1 | – | –
COc1ccc(NC(=O)CCc2ccnc(N3CCCC3)c2)c(C)c1 | 25.1µM | –
O=C(O)c1ccc(CNC2CCCCC2)cc1 | – | ·
O=C(NCCc1ccccc1F)c1nc2cccnc2n(CCc2ccccc2)c1=O | · | –
COCC(=O)Nc1ccc(-c2noc([C@@H]3CCCN3Cc3ccc(F)cc3)n2)cn1 | – | –
CC(Cc1ccncc1)Nc1nccc(-c2cnn(-c3ccccc3F)c2)n1 (stereo not given) | 28µM | –
c1ccc(-c2nnc3ccc(NC4CCC4)nn23)nc1 | ? | –
CCCC(=O)Oc1ccc2c(=O)c(Oc3ccccc3Br)c(C(F)(F)F)oc2c1 | – | ·
O=C(COc1ccccc1)N1CCOc2ccc(CN3CCc4ccccc4C3)cc2C1 | ? | –
CN(C)c1ccc(C(=C2C=CC(=[N+](C)C)C=C2)c2ccc(N(C)C)cc2)cc1 | · | -57.6
O=[N+]([O-])c1cc(S(=O)(=O)Nc2ccccc2)ccc1N/N=C1/CC2CC=CC12 (stereo not given) | – | ·
Cc1cc(C)cc(NC(=O)C(=O)NCC(c2ccc3c(c2)OCO3)N2CCN(C)CC2)c1 (stereo not given) | – | –
COc1ccc(NC(=O)c2cc3n(n2)CC(c2ccc4c(c2)OCO4)OC3)cc1 (stereo not given) | ? | –
CC(=O)c1ccc(N2CCN(C(=O)c3nn(Cc4ccccc4)c(=O)c4ccccc34)CC2)c(F)c1 | – | ·
CC(C)C(=O)N1CCC(COc2ccc3c(cnn3CC[S+](C)(=O)[O-])c2)CC1 | – | –
SMILES | KDM5B inh | IP6K1 inhibitor
CCc1ccc(N2CC(c3noc(-c4ccc(OC)c(F)c4)n3)CC2=O)cc1 (stereo not given) | 31.6µM | –
Cn1ncc2c(C(=O)NCc3ccc(F)cc3)cc(-c3ccc([S+](C)(=O)[O-])cc3)nc21 | 50µM | –
O=C(COc1cccc(Br)c1)Nc1ccc(NC(=O)C2CC2)cc1C(F)(F)F | – | ·
Cc1ccccc1-c1ccc(COc2ccc3c(cnn3CCC(=O)O)c2)cc1 | ? | –
CCCN1CCN(C(=O)c2ccc(-c3ccc(N4CCCCC4)nc3)cc2)CC1 | 25µM | –
O=Cc1ccc(-c2ccc(F)cc2)cc1 | 89.1µM | –
O=C1CN(CCC2=CCCCC2)[C@H]2CS(=O)(=O)C[C@H]2N1c1ccccc1 | – | ·
c1ccc(-c2nc(-c3ccncc3)n[nH]2)nc1 | – | ·
COc1cccc2c1cc1c(=O)n(CC(=O)N3CCN(c4cc(Cl)ccc4C)CC3)nc(C)n12 | ? | –
O=C(Nc1ccc(Cl)nc1)c1c[nH]c2cccnc12 | – | –
O=C(NC[C@H]1Cn2c(-c3ccc(Cl)cc3)cnc2CO1)Nc1ccccc1 | ? | –
CN(C)[C@@H]1[C@@H](NC(=O)c2cc(=O)n(-c3ccccc3)[nH]2)[C@H]2CCO[C@H]21 | – | –
OCCC1CN(c2ccc(-c3nc(CCCc4ccccc4)no3)cn2)CCO1 (stereo not given) | 20µM | –
COc1ccc(-c2cc3c(=O)n(CCNC(=O)c4cccc5[nH]ccc45)ccn3n2)cc1 | 22µM | –
Cc1[nH]nc(C(=O)N[C@@H]2COCC[C@@H]2OCc2ccccc2)c1Cl | – | –
O=C(c1cn[nH]c1-c1ccc(F)cc1)N1CCC(OCCOc2ccccc2)CC1 | · | –
COc1cccc(CCC(=O)NC(C)C(=O)N2CCN(c3ccccn3)CC2)c1 (stereo not given) | 22µM | –
Cc1nc(CN2Cc3nc(-c4ccc5c(c4)OCO5)ccc3OCC2=O)cs1 | ? | –
